Bioassay records from PubChem BioAssay.
Shown are actives, neighbours in structure and some others; about 4.2% of the full set was active somewhere.
AHR act: AHR activators, primary screen, cell-based, luminescence, luciferase reporter, human. Aryl hydrocarbon receptor (Homo sapiens), P35869. AHR-responsive luciferase reporter cells. activation, % at 5 µM. actives 2.5% (n = 320,000). AID 2796, 2010; in the data active = activation above about 47%;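 also: 0% = vehicle wells and 100% = reference agonist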
Target sequence (P35869 whole entry, looked up): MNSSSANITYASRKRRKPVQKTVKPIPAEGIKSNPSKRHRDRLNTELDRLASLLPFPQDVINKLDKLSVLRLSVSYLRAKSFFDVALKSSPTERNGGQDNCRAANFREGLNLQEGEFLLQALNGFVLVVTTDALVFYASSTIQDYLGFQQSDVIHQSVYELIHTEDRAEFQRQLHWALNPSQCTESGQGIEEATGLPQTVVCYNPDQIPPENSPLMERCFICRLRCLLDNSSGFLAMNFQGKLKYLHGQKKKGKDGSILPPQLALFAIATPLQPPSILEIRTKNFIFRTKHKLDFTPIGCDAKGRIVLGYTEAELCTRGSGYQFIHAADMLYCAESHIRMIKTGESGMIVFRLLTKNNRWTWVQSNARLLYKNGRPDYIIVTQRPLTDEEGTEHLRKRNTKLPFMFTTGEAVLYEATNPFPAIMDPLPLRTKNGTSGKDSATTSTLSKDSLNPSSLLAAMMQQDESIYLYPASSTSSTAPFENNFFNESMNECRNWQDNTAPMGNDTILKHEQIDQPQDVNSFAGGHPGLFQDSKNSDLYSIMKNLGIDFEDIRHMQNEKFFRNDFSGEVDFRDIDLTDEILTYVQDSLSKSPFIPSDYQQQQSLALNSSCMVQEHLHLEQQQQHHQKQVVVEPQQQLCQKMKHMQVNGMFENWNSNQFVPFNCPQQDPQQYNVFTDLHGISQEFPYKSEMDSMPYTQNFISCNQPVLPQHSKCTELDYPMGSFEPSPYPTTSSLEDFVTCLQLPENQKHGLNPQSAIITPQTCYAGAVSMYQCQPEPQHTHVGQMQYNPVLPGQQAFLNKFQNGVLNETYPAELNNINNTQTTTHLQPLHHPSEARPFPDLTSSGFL
Wnt act: Wnt/beta-catenin pathway activators, primary screen, cell-based, plate reader, single point; Wnt/beta-catenin reporter cell assay, activator; activation, % at 9.35 µM; actives 1.2% (n = 300,000); in the data active = activation above about 30%, passing the limit was not always enough; inconclusive = no clear call, values can overlap the other calls;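 also: 0% = neutral control wells and 100% = positive control wells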
GAA850 FXN act: FXN promoter activators, primary screen, cell-based, luciferase luminescence, HEK293 lucGAA850; HEK293 lucGAA850 FXN promoter luciferase reporter, 24 h; percent of 10 µM SAHA response; activation, % at 6 µM; actives 0.56% (n = 360,000); AID 540364, 2011;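 active = activation above the average of all compounds screened plus 3 SD, cutoff fixed separately per campaign, cut at about 7.5% in these data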;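 also: 0% = DMSO wells and 100% = 10 µM SAHA wells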
esBAF inh: Bmi1 luciferase reporter increase in mESCs, primary screen, esBAF inhibitor project, mouse ES cells, Bmi1 luciferase knock-in, single point; 24 h; 100% = twice the neutral-well signal; reporter increase, % at 12.5 µM; actives 2% (n = 350,000); AID 602393, 2012; in the data active = activation above about 40%; inconclusive = no clear call, values can overlap the other calls;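 also: 0% = median of the plate's neutral control wells and 100% = double that signal; a rise in the Bmi1 reporter signal indicates esBAF inhibition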
MITF TRPM1 HTS: activators of MITF-driven TRPM1 promoter reporter, primary screen, cell-based, SK-MEL-5, luciferase, single point. SK-MEL-5 TRPM1-promoter luciferase, 24 h; % of positive control, neutral wells = 0. activation, % at 12.5 µM. actives 0.75% (n = 300,000). AID 588334, 2011;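 active = mean activation of at least 80% with every replicate also reaching 80%; inconclusive = mean reaches 80% but some replicate falls short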;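 also: 0% = neutral control wells and 100% = parthenolide positive control wells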
An asterisk follows results filed as active; u = inconclusive; x = not tested or not shown.

SMILES	AHR act	Wnt act	GAA850 FXN act	esBAF inh	MITF TRPM1 HTS
CCOc1ccc(NC(=O)Nc2ccc3nsnc3c2)cc1	7.2	0.0	3.7	u	74.2
NC(=O)c1ccccc1OCC(=O)Nc1ccc(Cl)c(Cl)c1	44.5	39.9*	3.9	x	64.4
Cc1c(Br)c(C(=O)NCc2cc3cc(Cl)ccc3[nH]2)nn1C	11.7	-2.2	0.6	x	-1.8
O=C(Nc1ccc(Br)cc1)NC1CCCCCCC1	14.0	46.6*	3.1	x	u
C[C@H]1CN([C@@H](C)CO)C(=O)Cc2cc(NC(=O)Cn3cnnn3)ccc2O[C@@H]1CN(C)Cc1ccccc1	x	x	x	-0.9	x
O=C(Nc1ccccn1)c1ccc(S(=O)(=O)N2CCCCCC2)cc1	3.0	25.0	1.1	u	64.5
CC1(C)COC(/C=C/c2ccc([N+](=O)[O-])cc2)=N1	50.5*	23.0	2.9	x	-6.1
CCc1ccc(NC(=O)CSc2nncn2-c2cccnc2)cc1	30.6	9.4	2.4	u	93.8*
O=C(Cc1ccc(Br)cc1)c1ccc(O)cc1O	1.5	u	6.5	59.6*	38.9
COc1ccc(C2=NOC(C)(c3sc(-c4ccc(Cl)cc4)nc3C)C2)cc1 (stereo not drawn)	22.0	-1.6	x	x	x
CCC(=O)Nc1ccc2c(c1)C(=O)N(C)C[C@H](OC)[C@@H](C)CN(C(=O)c1ccncc1)[C@@H](C)CO2	x	x	x	-4.0	x
O=C1c2ccccc2NC(c2cccc(Cl)c2)N1N=C1CCCCCC1 (stereo not drawn)	13.5	u	-2.1	55.4*	91.7*
O=C(NC1CCCCCCC1)c1ccc2c(c1)OCO2	68.7*	23.8	2.8	-3.0	41.9
O=C(Nc1ccc(Cl)cc1)Nc1nc(-c2ccccc2O)cs1	-1.0	-13.6	-0.8	-3.2	-6.3
Cc1ccc(NC(=O)c2sccc2C)nc1	12.5	51.9*	1.4	-15.9	23.4
CC(C)[C@H](NC(=O)OCc1ccccc1)C(=O)OCC(=O)c1ccccc1	0.2	34.9*	2.8	-11.1	u
C=CCc1cc(C)ccc1OCCOCCn1ccnc1	55.0*	-0.3	2.8	x	2.8
CCc1nnc(NC(=O)C2CCCN(C(=O)c3ccc(Cl)cc3)C2)s1 (stereo not drawn)	8.3	-2.3	1.5	49.9*	60.3
C=CCn1c(SCC(=O)Nc2ccc(OC)cc2)nc2c([nH]c3ccccc32)c1=O	37.4	-3.5	-0.3	x	-6.9
COc1ccc(C(=S)Nc2ccc(C)cc2)cc1	28.6	x	1.0	x	109.2*
O=C(Nc1cc(NC(=O)c2ccccc2F)ccc1Cl)c1ccccc1	79.0*	3.8	0.9	6.6	19.3
CCOC(=O)C(=NC(C)C)NNc1cc(Cl)ccc1Cl	6.9	39.8*	4.0	x	-8.6
COc1ccc2nc(N(CCN(C)C)C(=O)c3ccc4ccccc4c3)sc2c1	5.2	2.0	0.2	-1.1	4.6
COc1ccc(N=Nc2nc3ccc(Br)cc3n2C)cc1	3.3	x	2.4	52.0*	69.4
C=CCN=c1scc(-c2ccco2)n1/N=C/c1ccc(O)c(O)c1O	5.6	41.7*	7.1	x	39.2
SMILES	AHR act	Wnt act	GAA850 FXN act	esBAF inh	MITF TRPM1 HTS
N#CC(C#N)=C1SC(=Nc2ccccc2)C(=Nc2ccccc2)N1c1ccccc1	x	56.0*	4.1	x	3.3
CN1C(=O)c2cc(NC(=O)c3ccccc3Cl)ccc2OC[C@@H]2O[C@H](CC(=O)NCC(F)(F)F)CC[C@H]21	x	x	x	3.2	x
Oc1c(C=Nc2ccc(Cl)cn2)sc2ccccc12	8.4	46.3*	5.8	x	46.3
CC(C)CCn1cnc2c(NCc3ccccc3)ncnc21	6.7	x	6.2	46.2*	45.5
C[C@@H]1CN([C@@H](C)CO)C(=O)Cc2cc(NC(=O)Nc3ccc(C(F)(F)F)cc3)ccc2O[C@H]1CN(C)CC1CC1	x	x	x	1.6	x
C[C@@H]1CN([C@@H](C)CO)C(=O)c2cc(NC(=O)Nc3cccc4ccccc34)ccc2O[C@@H](C)CCCCO[C@@H]1CN(C)Cc1ccc2c(c1)OCO2	x	x	x	2.7	x
CNC(=O)/C(C#N)=C\c1ccc(CNS(=O)(=O)c2ccccc2)o1	0.7	x	-0.9	x	-3.6
O=C(CSc1nnc(-c2ccncc2)n1Cc1ccccc1)NC1CCCCC1	-0.2	-2.6	0.5	3.8	7.4
Cc1ccc(C2NNC(=O)C2NC(=O)c2ccccc2)cc1 (stereo not drawn)	7.7	x	5.1	50.6*	33.7
O=C(N/N=C/c1cc(Br)ccc1O)Nc1ccccc1	50.6*	6.4	1.4	x	4.4
COc1ccc(Cc2nc3ccc(C(=O)NCC(C)(C)OC)cc3o2)cc1	14.0	8.1	4.1	76.3*	104.3*
CSc1cccc(NC(=O)c2cccc3cccnc23)c1	47.0	11.9	5.3	48.1*	44.1
CC(C)NC(=O)N1CCCCN2[C@H](CO)[C@@H](c3ccc(C#CC4CC4)cc3)[C@@H]2C1	x	x	x	3.6	x
Cc1cc(C)n(Cc2ccc(C(=O)Nc3cccc(Br)c3)o2)n1	73.8*	x	2.1	x	18.2
Cc1[nH]c2ccccc2c1C(=O)CCl	x	-1.1	-5.8	x	-60.6
COc1ccc(Br)cc1C(=O)Nc1ccc(Cc2ccncc2)cc1	58.8*	-2.4	-3.0	-0.6	-8.1
O=C(C[C@@H]1CC[C@H]2[C@@H](COC[C@H](O)CN2S(=O)(=O)c2ccccc2)O1)NCc1ccc(-c2ccccc2)cc1	x	x	x	1.1	x
O=C(C[C@H]1CC[C@H]2[C@@H](COC[C@@H](O)CN2Cc2ccccc2)O1)NCCc1ccccc1	x	x	x	1.0	x
Cc1noc(C)c1S(=O)(=O)N(C)C[C@H]1Oc2ccc(NC(=O)Nc3cccc4ccccc34)cc2CC(=O)N([C@H](C)CO)C[C@@H]1C	x	x	x	5.6	x
CCn1c2ccccc2c2cc(N=C3SC(CC(=O)Nc4ccccc4OC)C(=O)N3C)ccc21 (stereo not drawn)	2.1	-9.0	-0.1	x	-5.7
Cc1noc(C)c1S(=O)(=O)Nc1ccc2c(c1)C(=O)N([C@@H](C)CO)C[C@H](C)[C@H](CN(C)S(=O)(=O)c1ccc(Cl)cc1)O2	x	x	x	4.5	x
O=C(CN1CCCCC1)Nc1scc2c1c(=O)oc1ccccc12	4.8	38.2*	2.7	u	x
COc1cccc(C(=O)Nc2ccc3c(c2)OC[C@H](C)N(CC2CC2)C[C@@H](C)[C@@H](OC)CN(C)C3=O)c1	x	x	x	4.7	x
COc1nc(Nc2ccc(O)cc2)nc(OC(C(F)(F)F)C(F)(F)F)n1	-4.3	x	1.8	-7.9	-7.9
COc1ccc(/C=C2\COc3ccccc3C2=O)cc1OC	-1.3	33.1*	0.4	x	-7.5
CO[C@@H]1CN(C)C(=O)c2cc(NC(=O)C3CCOCC3)ccc2OC[C@@H](C)N(Cc2nccs2)C[C@H]1C	x	x	x	-6.5	x
